Results published in PubChem BioAssay (NCATS).
“And” between values parts separate entries of the source, which are not always exact repeats. Equal values may be shown once. Records with an inconclusive call do not appear. The source made the active and inactive calls. Unless noted, the call rests on the fitted dose curve; in most records, active means well fitted curve in the direction sought with a large enough effect; inconclusive means small, poorly fitted or top-dose-only effect, or another doubt; inactive means no such curve, though single readings can be large; an effect the other way counts as inactive or inconclusive.

Legend:
[1] = target: Cellular tumor antigen p53 (Homo sapiens) (UniProt P04637); assay: Primary qHTS for small molecule compounds that upregulate eGFP-tagged delta133p53alpha (in N-terminal) cells. (AID 2060322); conditions: NCI-H358 eGFP-delta133p53alpha fluorescence, 24 h; activation: active compounds read high;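 further: 0% = DMSO vehicle and 100% = reference activator; nearly all actives have a fitted effect of over 75% in size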
Outline: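 NCI-H358 cells pre-induced 24 h with 10 ng/ml doxycycline to express N-terminal eGFP-delta133p53alpha, then dosed 24 h at 37C without doxycycline; fixed, Hoechst-stained, GFP intensity by laser scanning cytometry, normalized to DMSO (0%) and 57.5 uM 5-azacytidine (100%).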

[2] = target: Cellular tumor antigen p53 (Homo sapiens) (UniProt P04637); assay: Primary qHTS for small molecule compounds that upregulate eGFP-tagged delta133p53alpha (in C-terminal) cells. (AID 2060324); conditions: NCI-H358 delta133p53alpha-eGFP (C-terminal tag), GFP fluorescence imaging, 24 h; series mostly up to 57.5 µM;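 further: 0% = DMSO wells and 100% = 57.5 µM 5-azacytidine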
Outline: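 NCI-H358 cells with doxycycline-inducible D133p53a-eGFP (C-terminal tag), pre-induced 24 h with 100 ng/ml doxycycline, plated 800/well in doxycycline-free medium and treated 24 h at 37 °C with compound titrations. Cells were then fixed and Hoechst-stained, and GFP intensity was read by laser scanning cytometry.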

[3] = target: Aldehyde dehydrogenase, mitochondrial (Homo sapiens) (UniProt P05091); assay: qHTS for Inhibitors of the Aldehyde Dehydrogenase Family (ALDH2) Validation screens (AID 2061302; active means well fitted inhibition curve with a large enough effect; title and protocol of this record describe different tests;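 further: plate controls were DMSO vehicle for no effect and maximal DPI positive control response for full effect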); conditions: ALDH inhibition qHTS; series mostly up to 42.6 µM
[4] = target: Retinaldehyde dehydrogenase 3 (Homo sapiens) (UniProt P47895); assay: qHTS for Inhibitors of the Aldehyde Dehydrogenase Family (ALDH1A3) Validation screen (AID 2061312); conditions: ALDH1A3 enzyme inhibition qHTS validation, fluorescence; series mostly up to 42.4 µM; further: on the % scale 0 is the no-effect control and ±100 the full control effect; nearly all actives have a fitted effect of over 45% in size

Cellular tumor antigen p53 (Homo sapiens), sequence (P04637 whole entry, looked up): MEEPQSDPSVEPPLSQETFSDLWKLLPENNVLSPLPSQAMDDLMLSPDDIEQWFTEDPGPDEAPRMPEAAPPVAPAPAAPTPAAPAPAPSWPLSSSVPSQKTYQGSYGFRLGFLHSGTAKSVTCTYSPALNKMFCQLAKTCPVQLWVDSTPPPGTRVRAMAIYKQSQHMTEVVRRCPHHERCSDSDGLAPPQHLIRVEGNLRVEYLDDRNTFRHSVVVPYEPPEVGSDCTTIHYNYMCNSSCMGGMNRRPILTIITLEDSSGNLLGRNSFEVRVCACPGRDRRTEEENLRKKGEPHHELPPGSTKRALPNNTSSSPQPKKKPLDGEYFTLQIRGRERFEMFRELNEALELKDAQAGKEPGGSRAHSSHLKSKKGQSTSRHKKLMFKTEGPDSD

COc1ccc(C(CN(C)C)C2(O)CCCCC2)cc1 (stereo not drawn)
inactive: activation [1] -16.7% and -7.09% and -5.45% | Potency [2] | Potency [3] | Potency [4]

COc1ccc(CNC(=O)/C=C/c2ccc3[nH]cc(CCN(C)C)c3c2)cc1
inactive: activation [1] 13.3% | Potency [2] | Potency [3] | Potency [4]

CCCN(CCC)C1Cc2cc(OC)c(OC)cc2C1
inactive: activation [1] -2.4% | Potency [2] | Potency [3] | Potency [4]

O=C(O)[C@@H]1CCN1
inactive: activation [1] -48.2% | Potency [2] | Potency [3] | Potency [4]

CCCN(CCC)CCc1ccc(O)c(O)c1
inactive: activation [1] -0.248% | Potency [2] | Potency [3] | Potency [4]

NC(CP(=O)(O)O)C(=O)O (stereo not drawn)
inactive: activation [1] -3.82% | Potency [2] | Potency [3] | Potency [4]

O=C(CCCN1CCC2(CC1)C(=O)NCN2c1ccccc1)c1ccc(F)cc1
inactive: activation [1] -10.7% and -39.7% | Potency [2] | Potency [3] | Potency [4]

CC(C)NP(=O)(NC(C)C)OP(=O)(NC(C)C)NC(C)C
inactive: activation [1] -39% | Potency [2] | Potency [3] | Potency [4]

CCCn1c(=O)c2[nH]c(C3CCCC3)nc2n(CCCOC(=O)c2ccc(S(=O)(=O)F)cc2)c1=O
inactive: activation [1] 11.3% | Potency [2] | Potency [3] | Potency [4]

CCCCc1ccc(C(=O)O)nc1
inactive: activation [1] 16.6% | Potency [2] | Potency [3] | Potency [4]

CC12NC(Cc3ccccc31)c1ccccc12 (stereo not drawn)
inactive: activation [1] 6.02% | Potency [2] | Potency [3] | Potency [4]

C[C@H]1C2Cc3ccc(O)cc3[C@@]1(C)CCN2CC1CC1
inactive: activation [1] -23.4% | Potency [2] | Potency [3] | Potency [4]
